This is part of a sample that, as a whole, favours compounds with a hit. Of some 83,000 tested, about 20% had one in any assay.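 Compound tested at a single concentration for 48 hours in 96-well plates; a percent growth value below 10 was scored as active.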 A number with no mark means an inactive call. Activity calls are given as the source filed them.
test system: MDA-MB-468 breast; test: NCI-60 one-dose screen, 48 h (100 = growth as untreated, 0 = no growth, -100 = all killed); conditions: 10 µM unless noted

Compound	growth
C=C(C)[C@@H]1CC[C@]2(C(=O)N3CCN(C)CC3)CC[C@]3(C)[C@H](CC[C@@H]4[C@@]5(C)CC[C@H](OCCC#N)C(C)(C)[C@@H]5CC[C@]43C)[C@@H]12	69.4%
COc1cc(/C=C/c2cn[nH]c2-c2ccc(C)cc2)cc(OC)c1OC	12.9%
COc1ccc(/C(=C\c2cc(OC)c(OC)c(OC)c2)C(=O)N2CCNCC2)cc1	94.3%
Nc1nc(-c2ccccn2)cc(-c2cc(-c3ccccn3)nc(N)n2)n1	98.7%
CC1(C)CCCN1CCCN1c2ccccc2Sc2ccc(Cl)cc21	37.6%
CC1=NN(c2ccc(Cl)cc2)CC1(C)N=O (stereo not given)	7.84% (active)
CC[C@@H](C)/C=C(C)/C=C/C(O)=C1\C(=O)N[C@@H](Cc2ccc(OC(=O)[C@@](OC)(c3ccccc3)C(F)(F)F)cc2)C1=O	110%
O=C(Nc1cccc(C2=NCCN2)c1)c1ccc(OCCCOc2ccc(C(=O)Nc3cccc(C4=NCCN4)c3)cc2)cc1	-24.4% (active)
NC(=O)N1N=C(c2ccc(Cl)cc2)CC1c1cn(-c2ccccc2)nc1-c1ccc(Cl)cc1 (stereo not given)	69.1%
Cc1cc2nc3c4cc(N)ccc4n(CCN(C)C)c3nc2cc1C	-5.6% (active)
CCOc1ccccc1CN1CCc2nc3cc(C(C)(C)C)[nH]n3c(=O)c2C1	105%
CCCCCC(/C=N\NC(=S)N/N=C/C(=C/c1ccccc1)CCCCC)=C\c1ccccc1	47.4%
O=C1C(Cl)=C(Nc2ccc(O)cc2)C(=O)N1Cc1ccc(Cl)cc1	5.88% (active)
Cc1nn(-c2ccc(Br)cc2)c2nc3[nH]c(=O)[nH]c(=O)c3nc12	116%
O=C(Nc1cccc(-n2cc(-c3ccncc3)c(-c3ccc(Cl)c(O)c3)n2)c1)c1ccc(N2CCOCC2)c(C(F)(F)F)c1	66%
c1ccc(Sc2ncnc3ccccc23)cc1	50.3%
COc1ccc(CN2CCCC(C(=O)c3ccc(C(F)(F)F)cc3)C2)c(O)c1 (stereo not given)	12.9%
CC(=O)N(O)c1ccc(/C=C/c2ccccc2)cc1	-63.5% (active)
C=CCN=C(N)SCCCCCCSC(N)=NCC=C	84.7%
COc1cc(/C=C2\C(=O)Nc3ccc(Br)cc32)cc(OC)c1OC	16.9%

Compound	growth
O=C(/C=C/C12c3ccccc3C(c3ccccc31)C1C(=O)NC(=O)C12)c1cccs1 (stereo not given)	45.8%
O=C1/C(=C/c2ccc(Cl)c(Cl)c2)CN(C(=O)C(Cl)Cl)C/C1=C\c1ccc(Cl)c(Cl)c1	-52.5% (active)
Cc1ccc2[nH]c(=O)cc(-n3nncc3COc3ccc(C=O)cc3)c2c1	114%
CCCCc1ccc(NS(=O)(=O)c2cc3c4c(c2)CCN4C(=O)CC3)cc1	-25.9% (active)
Cc1ccc(C(=O)NCCNc2nccc(-c3c(-c4cccc(F)c4)nc4sccn34)n2)cc1	38.7%
Cl[C@@H]1CCO[C@H](c2cc3ccccc3c3ccccc23)C1	93.4%
C[C@H](C(=O)N(CCc1ccc(Cl)c(Cl)c1)Cc1cncs1)[C@@H]1CC[C@H](C[C@H](C)n2cc(CN3CCC(c4ccc(Cl)cc4)CC3)nn2)O1	90.3%
Cc1nn(Cc2ccccc2)cc1C(=O)Nc1sc2c(c1C(N)=O)CCC(=O)C2	47.2%
COc1cc(C2C3=C(COC3=O)N(CCO)c3cc4c(cc32)OCCO4)cc(OC)c1O (stereo not given)	-24.4% (active)
CCCCCCCCCCCCCCCCCC1=NCCCN1CCO	110%
O=[N+]([O-])c1ccc(N/N=C\c2cc(Cl)ccc2O)nc1	-2.47% (active)
O=C1c2ccccc2C(=O)c2c(N=Nc3[nH]c(=S)[nH]c3O)cccc21	-4.9% (active)
CN1c2ccccc2Sc2cc(C=C(C#N)C#N)ccc21	-24.4% (active)
CC(=O)C[n+]1ccc(C)cc1Sc1ccccc1C	82%
COC(=O)Nc1nc2ccc(Sc3ccccc3)cc2[nH]1	-3.91% (active)
CSc1n(Cc2ccc3ccccc3c2)c(C)c[n+]1Cc1ccc2ccccc2c1	-47.5% (active)
O=C(/C=C/c1ccccc1)c1cccc(OCCCOc2cccc(C(=O)/C=C/c3ccccc3)c2)c1	93.9%
O=C(N/N=C/C=C/c1ccc([N+](=O)[O-])o1)c1cc2ccccc2cc1O	-65% (active)
COc1nc(OC)nc(-c2cc(-c3cc(OC)c(OC)c(OC)c3)no2)n1	104%
CN1/C(=C\C(I)C(I)C2=[N+](C)c3ccccc3C2(C)C)C(C)(C)c2ccccc21 (stereo not given)	-17.6% (active)

Reference: PubChem BioAssay (NCI)
